The values that follow come from PubChem BioAssay.

The target in one assay is Albumin (Bos taurus) (UniProt P02769). The assay can be described thus: compounds binding labelled BSA control protein – biochemical, small-molecule microarray, Alexa647 label, 635/667 nm fluorescence, artefact control for SMM control protein annotation, profiling panel (AID 1118).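 Further: score merges 667 nm emission intensity and signal-to-noise per printed compound spot.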 Particulars: BSA-A647 binding, fluorescence 635 nm, higher = more signal.
Albumin (Bos taurus), sequence (P02769 whole entry, looked up): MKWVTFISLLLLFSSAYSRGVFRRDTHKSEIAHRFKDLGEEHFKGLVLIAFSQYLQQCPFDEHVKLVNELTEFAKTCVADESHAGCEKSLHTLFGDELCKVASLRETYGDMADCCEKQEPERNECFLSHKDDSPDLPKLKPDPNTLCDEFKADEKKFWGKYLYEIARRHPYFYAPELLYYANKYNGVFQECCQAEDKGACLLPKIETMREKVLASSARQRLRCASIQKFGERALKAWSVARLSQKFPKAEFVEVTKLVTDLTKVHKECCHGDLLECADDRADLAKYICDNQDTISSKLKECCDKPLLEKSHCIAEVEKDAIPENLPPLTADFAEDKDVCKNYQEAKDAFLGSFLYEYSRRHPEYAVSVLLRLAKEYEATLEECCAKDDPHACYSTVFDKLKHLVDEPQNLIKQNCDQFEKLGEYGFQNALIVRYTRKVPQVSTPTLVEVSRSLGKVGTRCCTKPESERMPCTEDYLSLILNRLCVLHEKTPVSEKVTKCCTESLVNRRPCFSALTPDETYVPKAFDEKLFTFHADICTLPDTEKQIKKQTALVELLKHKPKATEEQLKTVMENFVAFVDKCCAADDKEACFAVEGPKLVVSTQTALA
Assay [1] is described as follows: probe aXIP binding to arrayed compounds – biochemical, NeuroSMM set, 635/667 nm fluorescence, primary screen (AID 1119).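 Further: probe is the protein aXip251-270 applied at 1 µg/mL to compound-printed slides; binding of probe to printed compounds measured as 667 nm fluorescence plus signal to noise.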 Particulars: small-molecule microarray, higher = more signal, called active from +8 up or from −8 down.
Assay [2] can be described thus: probe aNOTCH3 binding on compound microarray – biochemical, small-molecule microarray, 635/667 nm fluorescence, primary screen (AID 1120).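 Further: probe is a biotin-tagged antibody raised against NOTCH3 rather than NOTCH3 protein; score merges spot fluorescence near 667 nm with spot signal to noise.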 Particulars: higher = more signal.
Assay [3] in a line: probe aNOTCH2 binding on compound microarray – biochemical, small-molecule microarray, 635/667 nm fluorescence, primary screen (AID 1121).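 Further: score merges feature fluorescence read at 667 nm with its signal to noise.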 As to conditions: higher = more signal.
Assay [4] concerns the target Carbonic anhydrase 2 (Homo sapiens) (UniProt P00918). The assay can be described thus: compounds binding carbonic anhydrase 2 – biochemical, small-molecule microarray, Alexa647-labelled CAII, profiling panel (AID 1122). Particulars: CAII-A647 binding fluorescence, higher = more signal.
Assay [5] in a line: COS7 lysate on small-molecule microarray, probe aHis, 635 nm (AID 1123).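 Further: z-score combines 667nm fluorescence intensity with signal-to-noise per printed compound spot.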 As to conditions: COS7 cell lysate, fluorescence, higher = more signal.
Assay [6] is described as follows: probe aLAP1 signal on lysate-treated microarray – cell lysate, small-molecule microarray, COS7 lysate, primary screen (AID 1124).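 Further: lysate comes from COS7 cells expressing LAP1 and is applied at 0.3 µg/mL; score merges spot fluorescence near 667 nm with signal-to-noise over triplicate slides.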 As to conditions: probe aLAP1, fluorescence, higher = more signal.
A further assay deals with Sam68 (KHDRBS1). The assay can be described thus: compounds binding KHDRBS1 protein – biochemical, small-molecule microarray, 635 nm fluorescence, primary screen (AID 1125).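 Further: score merges 667 nm channel intensity with signal to noise over triplicate slides.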 Particulars: higher = more signal.
Assay [7] has as its system Chordin-like protein 2 (CHRDL2). The assay can be described thus: compounds binding chordin-like 2 – biochemical, small-molecule microarray, 635 nm fluorescence, primary screen (AID 1126).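 Further: printed compound slides probed with Chrdl2 protein at 4 µg/mL for 1 h at 4 C; score merges 667 nm emission intensity with signal to noise over three replicate slides.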 Particulars: fluorescence 635 nm, higher = more signal.
The target of assay [8] is Concanavalin-A (Canavalia ensiformis) (UniProt P02866). The experiment in a line: compounds binding concanavalin A lectin – biochemical, small-molecule microarray, Alexa647 label, 635 nm, artefact control for SMM control protein annotation, primary screen (AID 1127).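 Further: z combines 667 nm emission intensity with signal-to-noise across three replicate slides.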 As to conditions: ConA-A647 binding fluorescence, higher = more signal.
Concanavalin-A (Canavalia ensiformis), sequence (P02866 whole entry, looked up): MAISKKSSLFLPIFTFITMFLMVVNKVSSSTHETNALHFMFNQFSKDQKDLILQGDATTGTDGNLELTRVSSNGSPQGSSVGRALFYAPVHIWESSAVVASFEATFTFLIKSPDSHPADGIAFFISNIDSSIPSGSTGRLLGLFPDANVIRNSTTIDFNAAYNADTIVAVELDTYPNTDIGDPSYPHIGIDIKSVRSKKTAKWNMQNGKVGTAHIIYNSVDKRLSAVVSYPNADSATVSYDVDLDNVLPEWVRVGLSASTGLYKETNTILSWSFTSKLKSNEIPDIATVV
Assay [9] can be described thus: compounds binding Alexa647 anti-His antibody – biochemical, small-molecule microarray, 635 nm fluorescence, artefact control for SMM control protein annotation, primary screen (AID 1128).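 Further: score merges feature fluorescence with signal-to-noise for each printed compound spot.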 As to conditions: higher = more signal.
In assay [10] the test system is Human papillomavirus type 1a E7 protein (residues 1-88). The assay can be described thus: HPV1a E7 small-molecule binders, primary screen, biochemical, small-molecule microarray, residues 1-88, 635 nm (AID 1129). As to conditions: small-molecule microarray binding, fluorescence 635 nm; higher = more signal.
Assay [11] has as its target Focal adhesion kinase 1 (Homo sapiens) (UniProt Q05397). The experiment in a line: PTK2 protein binding on printed compound slides – biochemical, small-molecule microarray, 635/667 nm fluorescence, BSA, DTT, primary screen (AID 1130).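 Further: composite of spot emission at 667 nm and signal to noise over triplicate slides.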 As to conditions: 635 nm fluorescence, higher = more signal.
The subject of assay [12] is Fibrinogen (Alexa647-labelled). The experiment in a line: Alexa647-fibrinogen binding to printed small molecules – biochemical, small-molecule microarray, 635/667 nm fluorescence, artefact control for SMM control-protein annotation, profiling panel (AID 1131).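 Further: z-score merges 667 nm fluorescence with per-spot signal-to-noise over triplicate slides.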 Particulars: fibrinogen-A647 binding fluorescence, higher = more signal.
Assay [13] concerns the target Follistatin (Homo sapiens) (UniProt P19883). The assay can be described thus: FST protein binding to printed compounds – biochemical, small-molecule microarray, 635/667 nm fluorescence, primary screen (AID 1132). As to conditions: 635 nm fluorescence, higher = more signal.
The target of assay [14] is Fibroblast growth factor 2 (Homo sapiens) (UniProt P09038). The assay can be described thus: basic fibroblast growth factor binding to printed compounds – biochemical, small-molecule microarray, 635/667 nm fluorescence, primary screen (AID 1133). Particulars: FGF2, fluorescence 635/667, higher = more signal.
Fibroblast growth factor 2 (Homo sapiens), sequence (P09038 whole entry, looked up): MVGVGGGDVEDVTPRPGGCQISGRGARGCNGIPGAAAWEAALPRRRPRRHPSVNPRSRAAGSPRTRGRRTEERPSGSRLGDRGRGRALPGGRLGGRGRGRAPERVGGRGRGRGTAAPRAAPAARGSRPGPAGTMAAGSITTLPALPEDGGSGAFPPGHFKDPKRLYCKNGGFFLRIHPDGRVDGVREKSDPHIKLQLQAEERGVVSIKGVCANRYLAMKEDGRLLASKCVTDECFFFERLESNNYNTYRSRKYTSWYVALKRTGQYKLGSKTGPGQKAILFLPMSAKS
A short description of assay [15]: JC-1 mitochondrial potential readout, lung cancer cells – cell-based, A549, JC-1 fluorescence, basal, 24 h, 100 nL, profiling panel (AID 1138).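 Further: A549 lung adenocarcinoma cells under basal conditions with no added stimulus; test concentration not given here.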 As to conditions: higher = more signal.
Another assay concerns Lefty1. The experiment in a line: Lefty1 protein binding to printed compounds – biochemical, small-molecule microarray, 635/667 nm fluorescence, primary screen (AID 1139). Particulars: fluorescence 635/667, higher = more signal.
The subject of assay [16] is wheat germ agglutinin (Triticum aestivum), Alexa647-labelled. The assay can be described thus: Alexa647-WGA lectin binding to printed small molecules – biochemical, small-molecule microarray, 635/667 nm fluorescence, artefact control for SMM control-protein annotation, profiling panel (AID 1140).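 Further: score merges 667 nm feature emission with signal to noise over triplicate slides.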 Particulars: WGA-A647 binding, 635 nm fluorescence, higher = more signal.
For assay [17], the target named is Luciferin 4-monooxygenase (Photinus pyralis) (UniProt P08659). The experiment in a line: inhibition of purified Photinus pyralis luciferase – biochemical, luminescence, purified enzyme, 2006 set, primary screen (AID 1141).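 Further: cell-free assay with purified firefly luciferase at 100 ng per well in PBS; test concentration not given here.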 Particulars: purified firefly luciferase, SteadyGlo luminescence, 30 min; higher = more signal, called active from +8 up or from −8 down.
Luciferin 4-monooxygenase (Photinus pyralis), sequence (P08659 whole entry, looked up): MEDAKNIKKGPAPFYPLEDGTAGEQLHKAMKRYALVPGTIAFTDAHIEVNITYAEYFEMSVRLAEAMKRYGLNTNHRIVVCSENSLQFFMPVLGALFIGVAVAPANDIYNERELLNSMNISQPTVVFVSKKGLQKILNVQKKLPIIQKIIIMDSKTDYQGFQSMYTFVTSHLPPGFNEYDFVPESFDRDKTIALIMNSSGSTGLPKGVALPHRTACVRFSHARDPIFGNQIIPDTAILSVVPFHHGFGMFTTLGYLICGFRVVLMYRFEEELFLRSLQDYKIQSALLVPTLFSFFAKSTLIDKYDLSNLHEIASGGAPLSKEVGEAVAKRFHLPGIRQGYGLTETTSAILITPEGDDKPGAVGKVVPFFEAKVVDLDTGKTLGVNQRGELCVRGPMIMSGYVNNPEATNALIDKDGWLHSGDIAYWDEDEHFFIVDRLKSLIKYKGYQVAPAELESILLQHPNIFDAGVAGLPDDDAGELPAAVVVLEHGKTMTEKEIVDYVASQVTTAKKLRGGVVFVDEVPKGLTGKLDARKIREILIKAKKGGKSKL

The source made the active and inactive calls.

Focal adhesion kinase 1 (Homo sapiens), sequence (Q05397 whole entry, looked up): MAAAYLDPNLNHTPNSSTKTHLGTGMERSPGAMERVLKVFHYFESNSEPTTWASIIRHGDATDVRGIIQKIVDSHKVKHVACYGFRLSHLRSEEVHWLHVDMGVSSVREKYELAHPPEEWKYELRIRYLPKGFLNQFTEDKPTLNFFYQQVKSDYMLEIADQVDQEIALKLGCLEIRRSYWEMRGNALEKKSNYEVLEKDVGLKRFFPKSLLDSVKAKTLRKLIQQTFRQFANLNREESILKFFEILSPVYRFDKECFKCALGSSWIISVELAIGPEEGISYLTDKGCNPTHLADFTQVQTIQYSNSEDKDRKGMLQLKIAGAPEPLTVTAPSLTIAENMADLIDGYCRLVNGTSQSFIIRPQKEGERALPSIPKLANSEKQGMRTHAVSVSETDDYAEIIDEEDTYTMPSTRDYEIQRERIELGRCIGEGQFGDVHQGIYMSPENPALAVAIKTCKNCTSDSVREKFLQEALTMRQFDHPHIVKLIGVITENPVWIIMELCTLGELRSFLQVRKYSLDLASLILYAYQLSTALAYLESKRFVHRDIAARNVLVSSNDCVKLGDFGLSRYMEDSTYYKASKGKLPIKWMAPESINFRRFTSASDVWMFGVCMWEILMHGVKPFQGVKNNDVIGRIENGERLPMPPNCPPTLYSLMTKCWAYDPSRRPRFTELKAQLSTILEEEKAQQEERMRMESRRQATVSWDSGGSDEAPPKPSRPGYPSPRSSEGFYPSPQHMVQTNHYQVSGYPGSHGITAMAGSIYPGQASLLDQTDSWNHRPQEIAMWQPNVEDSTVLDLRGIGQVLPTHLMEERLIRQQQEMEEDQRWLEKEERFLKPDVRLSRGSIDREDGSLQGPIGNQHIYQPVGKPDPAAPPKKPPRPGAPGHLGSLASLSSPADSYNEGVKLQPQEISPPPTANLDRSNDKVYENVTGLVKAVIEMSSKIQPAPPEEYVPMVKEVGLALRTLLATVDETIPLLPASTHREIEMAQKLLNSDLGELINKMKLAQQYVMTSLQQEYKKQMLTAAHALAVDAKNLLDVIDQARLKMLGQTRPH
Follistatin (Homo sapiens), sequence (P19883 whole entry, looked up): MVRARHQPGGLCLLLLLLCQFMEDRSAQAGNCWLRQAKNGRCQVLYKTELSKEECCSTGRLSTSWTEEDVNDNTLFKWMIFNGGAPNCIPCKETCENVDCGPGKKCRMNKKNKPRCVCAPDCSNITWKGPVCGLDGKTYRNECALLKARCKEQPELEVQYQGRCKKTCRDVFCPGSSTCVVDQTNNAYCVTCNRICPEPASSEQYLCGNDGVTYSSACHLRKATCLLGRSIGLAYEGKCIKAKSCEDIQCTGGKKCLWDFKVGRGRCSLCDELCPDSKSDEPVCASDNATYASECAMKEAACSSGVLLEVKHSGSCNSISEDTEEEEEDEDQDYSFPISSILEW

In the case of `COc1ccc(C(O)C2C=CC3C(=O)N(c4ccccc4)C(=O)C3N2Nc2ccc(C(C)C)cc2)c2ccccc12` (stereo not given), the composite z-score came to 0.916 with Albumin (Bos taurus); 0.378 in assay [2]; 0.186 in assay [3]; 0.725 in assay [4]; 2.84 in assay [5]; 0.284 in assay [6]. Further, the composite z-score in the assay with Sam68 (KHDRBS1) is 1.31; in assay [7] it was -0.118; in assay [8] it was 1.12; in assay [9], 1.74; in assay [10] it was 1.25; in [11], 0.588. The composite z-score was 0.976 in assay [12]; 0.862 in assay [13]; -0.25 in assay [14]; 0.031 in the assay with Lefty1; 0.838 in [16]. Further, in [1], the composite Z-score is 0.0396 (inactive). In addition, the z-score is 0.543 in assay [15] and -1.65 (inactive) in assay [17].

Regarding `COCCOC(=O)N1C(=O)[C@@]2(c3cc(C#CC4=CCCCC4)ccc31)[C@H](c1ccc(O)cc1)N1[C@H](c3ccccc3)[C@H](c3ccccc3)OC(=O)[C@H]1[C@@H]2C(=O)NC[C@H](O)c1ccccc1`, the composite z-score with Albumin (Bos taurus) is 0.613; in [2], 0.158; in assay [3] it was -0.148; in [4] it was 0.27; in assay [5] it was 1.68; in assay [6], 1.02. Moreover, the composite z-score in the assay on Sam68 (KHDRBS1) came to 1.3; in [7], 0.642; in assay [8], 0.935; in assay [9], 1.13; in [10] it was 1.22; in [11] it was 0.26. Further, the composite z-score in assay [12] worked out at 0.813; in assay [13], 1.22; in [14], 0.685; in the assay with Lefty1, 0.858; in assay [16], 0.781. In assay [1], the composite Z-score was 0.225 (inactive). Besides, the figures for the z-score in assay [15] and in assay [17] were -1.14 and -1.08 (inactive), respectively.

On to `CCOC(=O)C1=C[C@@H](C(C)(C)C)N(S(=O)(=O)c2ccc(C)cc2)[C@H]1c1ccc(C)cc1`, for which the composite z-score with Albumin (Bos taurus) was determined as 0.804; in assay [2] it was 0.305; in assay [3], 0.0554; in assay [4] it was 0.263; in assay [5], 2.49; in assay [6], 0.512. For the same molecule, the composite z-score with Sam68 (KHDRBS1) is 1.29; in assay [7], 0.205; in assay [8] it was 1.18; in assay [9], 0.505; in [10] it was 1.16; in [11], -0.115. Further, the composite z-score in assay [12] amounted to 0.958; in assay [13], 1.29; in [14] it was 0.949; in the assay with Lefty1, 1.12; in [16] it was 0.764. Moreover, in assay [1], the composite Z-score is 0.403 (inactive). The z-score in assay [15] was 4.52; in assay [17], 0.715 (inactive).

Take `COC(=O)[C@@]1(Cc2ccccc2)[C@H]2c3cc(C(=O)N4CCCC4)n(CCSCCO)c3C[C@H]2CN1C(=O)c1ccccc1`: the composite z-score with Albumin (Bos taurus) turned out to be 1.05; in [2] it was 0.543; in [3], 0.187; in assay [4], 0.841; in assay [5], 3.57; in assay [6], 1.22. Moreover, the composite z-score is 1.12 in the assay on Sam68 (KHDRBS1); -0.997 in assay [7]; 0.554 in assay [8]; 2.38 in assay [9]; 1.21 in [10]; 0.776 in assay [11]. Besides, the composite z-score in assay [12] is 0.975; in assay [13] it was 0.337; in assay [14], 0.101; in the assay with Lefty1, 0.0341; in assay [16], 0.844. Moreover, the composite Z-score in [1] was -0.176 (inactive). The z-score in assay [15] is 0.451; in assay [17], 0.103 (inactive).

For the molecule `CCOC(=O)C=Cc1ccccc1O`, the composite z-score with Albumin (Bos taurus) is 0.725; in assay [2], 0.186; in assay [3], 0.0295; in assay [4], 0.188; in assay [5], 0.466; in assay [6], 0.163. In addition, the composite z-score with Sam68 (KHDRBS1) was 1.01; in assay [7] it was 0.0871; in assay [8] it was 0.591; in assay [9], 0.712; in [10], 0.923; in [11] it was -0.0156. The composite z-score was 0.881 in assay [12]; 0.79 in assay [13]; 0.292 in assay [14]; 0.175 in the assay with Lefty1; 0.404 in assay [16]. In [1], the composite Z-score was -0.116 (inactive). The z-score in [15] is -1.47; in [17] it was -0.532 (inactive).
